Drawing on PubChem BioAssay (NCI), this text covers growth for eight compounds.

Test systems include MOLT-4 leukemia; SR leukemia; RPMI-8226 leukemia; OVCAR-8 ovarian; OVCAR-5 ovarian; OVCAR-4 ovarian; SK-OV-3 ovarian; IGROV1 ovarian; OVCAR-3 ovarian; HS 578T breast; NCI/ADR-RES ovarian; T-47D breast; BT-549 breast; MDA-MB-435 melanoma; SW-620 colon; MCF7 breast; HCT-116 colon; HCC-2998 colon; KM12 colon.
Common to all, as to test: NCI-60 one-dose screen, 48 h (100 = growth as untreated, 0 = no growth, -100 = all killed)
Common to all, as to conditions: 10 µM unless noted

Compounds without any hit were thinned out: in the full panel of roughly 83,000, 20% have a hit.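 How to read the values: 0–100, growth inhibition (40 = 60% inhibited); 0, no net growth; -100 to 0, cell death (-40 = 40% of starting cells died; -100 = all dead).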 Values without a mark were called inactive. Active and inactive are the calls of the source. How the source made its calls: active means growth percent below 10; inactive means the rest.

On to `C=CC[n+]1ccc(-c2cc[n+](CC=C)cc2)cc1`, for which the growth is 88.8% with MOLT-4 leukemia; 93.9% with SR leukemia; 79.9% in the test with RPMI-8226 leukemia; 61.3% in the test with OVCAR-8 ovarian; 126% in the test with OVCAR-5 ovarian; 37.6% in the test on OVCAR-4 ovarian. The growth in the test with SK-OV-3 ovarian was 108%; in the test on IGROV1 ovarian, 13.6%; with OVCAR-3 ovarian, 40.7%; with HS 578T breast, 116%; with NCI/ADR-RES ovarian, 111%; in the test with T-47D breast it was 82.1%. The growth is 109% with BT-549 breast; 104% in the test on MDA-MB-435 melanoma; 114% in the test with SW-620 colon; 89.7% in the test with MCF7 breast; 98.5% with HCT-116 colon; 95.4% with HCC-2998 colon. Moreover, in the test with KM12 colon, the growth was 65.3%.
Regarding `CC(=O)OC1CCC2(C)C(CCC3C2CC(=O)C2(C)C3CC(Sc3ccc(N(CCCl)CCCl)cc3)C2C(C)=O)C1` (configuration not stated), the growth is 77.3% in the test on MOLT-4 leukemia; 51.5% in the test on SR leukemia; 49% with RPMI-8226 leukemia; 84.1% with OVCAR-8 ovarian; 95.6% in the test with OVCAR-5 ovarian; 84.4% in the test on OVCAR-4 ovarian. The growth in the test on SK-OV-3 ovarian is 113%; with IGROV1 ovarian, 116%; in the test with OVCAR-3 ovarian, 99.6%; in the test with HS 578T breast, 110%; with NCI/ADR-RES ovarian it was 74.7%; with T-47D breast, 66.7%. For the same compound, the growth was 80.8% with BT-549 breast; 105% with MDA-MB-435 melanoma; 68.4% in the test on SW-620 colon; 74.2% in the test with MCF7 breast; 72% in the test with HCT-116 colon; 87.2% in the test with HCC-2998 colon. In addition, in the test on KM12 colon, the growth was 32.6%.
Regarding `COc1cc(NCCCN=C(N)N)c2ncccc2c1`, the growth with MOLT-4 leukemia was 94.1%; in the test on SR leukemia, 102%; in the test with RPMI-8226 leukemia it was 85.4%; in the test with OVCAR-8 ovarian, 81.2%; in the test with OVCAR-5 ovarian, 86.2%; in the test on OVCAR-4 ovarian it was -95.8% (active). The growth was 93.4% in the test on SK-OV-3 ovarian; 36% with IGROV1 ovarian; 7.99% (active) with OVCAR-3 ovarian; 88.8% in the test on HS 578T breast; 108% with NCI/ADR-RES ovarian; -0.911% (active) in the test with T-47D breast. Besides, the growth in the test on BT-549 breast was 65.9%; in the test on MDA-MB-435 melanoma it was 103%; in the test on SW-620 colon, 92.8%; with MCF7 breast it was -51.3% (active); in the test on HCT-116 colon, 78.1%; in the test with HCC-2998 colon it was 94.3%. For the same compound, the growth in the test with KM12 colon is 49.3%.
On to `C/C(=C\c1ccn(-c2ccc(N)cc2C(F)(F)F)n1)[C@@H]1C[C@@H]2O[C@]2(C)CCC[C@H](C)[C@H](O)[C@@H](C)C(=O)C(C)(C)[C@@H](O)CC(=O)O1`, for which the growth is 9.23% (active) with MOLT-4 leukemia; 12.2% in the test with SR leukemia; 5.57% (active) in the test with RPMI-8226 leukemia; 17.4% in the test on OVCAR-8 ovarian; 24.1% with OVCAR-5 ovarian; 69.7% in the test with OVCAR-4 ovarian. The growth with SK-OV-3 ovarian is 0.896% (active); with IGROV1 ovarian it was 43.5%; with OVCAR-3 ovarian, 12.5%; with HS 578T breast, -10.7% (active); with NCI/ADR-RES ovarian it was 1.74% (active); with T-47D breast, 39.1%. Also, the growth in the test on BT-549 breast is 27%; with MDA-MB-435 melanoma, -61.7% (active); in the test with SW-620 colon, 23.9%; with MCF7 breast, 16.4%; in the test on HCT-116 colon, 12.1%; in the test on HCC-2998 colon, 14.1%. For the same compound, the growth in the test on KM12 colon was 11.4%.
Turning to `CC[C@H](C)[C@H](NC(=O)c1nccn1C)C(=O)N(C)[C@H](C[C@@H](OC(C)=O)c1nc(C(=O)N[C@@H](Cc2ccccc2)C[C@H](C)C(=O)OC)cs1)C(C)C`, the growth in the test with MOLT-4 leukemia is 15.9%; in the test on SR leukemia, 14.2%; in the test with RPMI-8226 leukemia, 24.6%; in the test with OVCAR-8 ovarian it was 16.3%; with OVCAR-5 ovarian, 38%; with OVCAR-4 ovarian it was 48.4%. In addition, the growth was 19.4% in the test with SK-OV-3 ovarian; 35.6% with IGROV1 ovarian; -19.8% (active) in the test on OVCAR-3 ovarian; 20.6% with HS 578T breast; 16.5% with NCI/ADR-RES ovarian; 47.9% with T-47D breast. For the same compound, the growth in the test with BT-549 breast was 0.0991% (active); with MDA-MB-435 melanoma it was -48% (active); in the test with SW-620 colon, 26.1%; in the test on MCF7 breast it was 17.5%; with HCT-116 colon it was 3.27% (active); in the test on HCC-2998 colon, 31.5%. Also, the growth in the test with KM12 colon was 11.1%.
`CCOC(=O)[C@@H](C)C[C@H](Cc1ccccc1)NC(=O)c1csc([C@@H](C[C@H](C(C)C)N(C)C(=O)[C@@H](NC(=O)[C@H]2CCCCN2C)C(C)(C)CC)OC(C)=O)n1`: the growth was 13.5% with MOLT-4 leukemia; -4.98% (active) in the test with SR leukemia; -1.78% (active) with RPMI-8226 leukemia; 10.6% in the test with OVCAR-8 ovarian; 28% in the test with OVCAR-5 ovarian; 30.4% in the test on OVCAR-4 ovarian. Moreover, the growth in the test on SK-OV-3 ovarian was 26.9%; in the test on IGROV1 ovarian it was 14.5%; in the test on OVCAR-3 ovarian, 2.01% (active); with HS 578T breast, -9.16% (active); in the test with NCI/ADR-RES ovarian, 14.7%; in the test with T-47D breast it was 70.7%. Moreover, the growth in the test on BT-549 breast was -40.2% (active); with MDA-MB-435 melanoma, -60.8% (active); in the test with SW-620 colon it was 21.9%; in the test with MCF7 breast it was 24.2%; in the test on HCT-116 colon it was 0% (active); in the test with HCC-2998 colon it was 11.9%. Also, the growth with KM12 colon was 1.89% (active).
On to `C[C@]12CCc3sc(-c4ccccc4O)nc3C1=CC[C@@H]1[C@@H]2CC[C@]2(C)C(=O)CC[C@@H]12`, for which the growth was 94.7% in the test on MOLT-4 leukemia; 109% in the test with SR leukemia; 107% in the test with RPMI-8226 leukemia; 105% in the test on OVCAR-8 ovarian; 104% in the test on OVCAR-5 ovarian; 108% in the test on OVCAR-4 ovarian. The growth in the test on SK-OV-3 ovarian was 102%; with IGROV1 ovarian, 103%; in the test with OVCAR-3 ovarian, 104%; with HS 578T breast, 105%; with NCI/ADR-RES ovarian it was 106%; in the test on T-47D breast it was 90.1%. Also, the growth in the test on BT-549 breast was 110%; with MDA-MB-435 melanoma it was 102%; in the test on SW-620 colon it was 103%; in the test on MCF7 breast, 93.3%; in the test on HCT-116 colon, 104%; in the test on HCC-2998 colon, 111%. Further, the growth in the test on KM12 colon was 107%.
In the case of `O=C1C2CCC1C(N1CCCC1)CC2` (configuration not stated), the growth with MOLT-4 leukemia was 98%; in the test on SR leukemia, 100%; with RPMI-8226 leukemia, 98.7%; with OVCAR-8 ovarian, 96.3%; in the test with OVCAR-5 ovarian it was 101%; with OVCAR-4 ovarian, 106%. The growth was 106% in the test with SK-OV-3 ovarian; 96% with IGROV1 ovarian; 106% in the test on OVCAR-3 ovarian; 102% in the test on HS 578T breast; 102% in the test on NCI/ADR-RES ovarian; 106% with T-47D breast. Besides, the growth was 98% in the test with BT-549 breast; 96.8% in the test on MDA-MB-435 melanoma; 99.5% in the test on SW-620 colon; 94.7% in the test on MCF7 breast; 102% in the test with HCT-116 colon; 106% with HCC-2998 colon. The growth in the test on KM12 colon was 101%.
